Data on 40 compounds can be found in PubChem BioAssay (NCI).

Compounds without any hit were thinned out: in the full panel of roughly 83,000, 20% have a hit.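 Results are percent growth after 48 hours of single-concentration exposure. 100 means growth as in untreated cells, lower positive values show inhibition; negative values down to -100 show cell death.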 Values without a mark were called inactive. Calls of active or inactive are those of the source.

In this experiment the test system is U251 CNS. Kind of experiment: NCI-60 one-dose screen, 48 h (100 = growth as untreated, 0 = no growth, -100 = all killed). As to conditions: 10 µM unless noted. Here is the method: Growth inhibition of the U251 human tumor cell line is measured as a screen for anti-cancer activity. Cells are grown in 96 well plates and exposed to the test compound for 48 hours. Compounds are tested at a single concentration, which is 10^-5 M for most compounds. The reported endpoint is percent growth (GI% or GIPRCNT), where numbers from 0 - 100% represent growth inhibition, and numbers from -100% - 0 represent cell death. For example, a value of 40 represents 60% growth inhibition. A value of 0 means no net growth occurred over the course of the experiment. A value of -40 indicates 40% of cells at the beginning of the experiment died by the end of the experiment. A value of -100 means all cells are dead at the end of the experiment.
NCI-60 Human Tumor Cell Lines Screen was performed using the standard one-dose NCI protocol, which is described in more detail at https://dtp.cancer.gov/discovery_development/nci-60/default.htm.
Compounds with GIPRCNT values below 10 were considered active. Activity score was based on GIPRCNT using the following formula: […]
Score is 0 for GIPRCNT values of 100 or above, 50 for GIPRCNT values of 0, and 100 for GIPRCNT values of -100.
As to `COc1cc2c(-c3nc4cc(Cl)c(F)cc4s3)cc(=O)oc2c(C)c1OC`, the growth was -92.3% (active).

`CN1COc2ccc3ccccc3c2C1`: the growth was 92%.

As to `O=C1Cc2cc(CCn3cncn3)c(Cl)cc2N1`, the growth is 73.4%.

`COC(=O)CC1=C(C)/C(=C/c2[nH]c(-c3ccc[nH]3)cc2OC)N=C1C`: the growth is 5.15% (active).

Consider `C[N+]1(CCc2ccccc2)CCC(CCC2CC[N+](C)(CCc3ccccc3)CC2)CC1` (stereo not given), for which the growth was 87.9%.

Consider `Cc1nc2cc(NC(=O)CN3CCN(CCN4C(=O)c5cccc6cccc(c56)C4=O)CC3)ccc2s1`, for which the growth was 43.4%.

Regarding `COc1ccc(-c2c3c(nn2-c2ccc(N)cc2)CCc2cnoc2-3)cc1OC`, the growth is 89.1%.

Regarding `CCC(=O)Nc1ccccc1C#C/C=C\C#Cc1ccccc1C(F)(F)F`, the growth is 34.9%.

With `CCOC(=O)/C(=C/c1ccccc1)C(=O)c1ccccc1`, the growth was 68.1%.

As for `Cn1cc(-c2csc(-c3cn(C)c4ncccc34)n2)c2cc(F)cnc21`, the growth is 82.4%.

For the compound `CCCOc1ccc2c(c1)CC[C@@H]1[C@@H]2CC[C@@]2(C)[C@H]1CC[C@]2(C)O`, the growth is 72%.

Regarding `O=C(C(=O)N1CCCCC1)c1ccc(OC2OC(CO)C(O)C(O)C2O)cc1` (stereo not given), the growth is 96.4%.

`CC(=O)c1ccc2c3c(n(C)c2c1)CCCC3`: the growth is 102%.

Consider `O=C(c1ccccc1)c1ccco1`, for which the growth is 99.1%.

As to `Cc1cc(N2CCOCC2)nc(N2CCOCC2)n1`, the growth is 102%.

Regarding `O=C1N(C2CCCCC2)C(=O)N1C1CCCCC1`, the growth is 48%.

For the compound `C/C(=C\CCc1ccoc1)CC/C=C(\C)CCCN1CCC(CO)CC1`, the growth is 40%.

On to `COC(=O)[C@]12CC[C@@H](C)[C@H](C)[C@@H]1C1=CC[C@@H]3[C@@]4(C)C=C(O)C(=O)[C@@]5(C)COC(=C54)C[C@@]3(C)[C@]1(C)CC2`, for which the growth was -74.9% (active).

With `Clc1ccc(-c2nc(-c3cccs3)no2)c(Cl)c1`, the growth is 90.1%.

For the compound `O=[P@@]1(c2ccccc2)O[C@H](COCc2ccccc2)[C@@H](OCc2ccccc2)[C@H](OCc2ccccc2)[C@H]1NCc1ccccc1`, the growth is 20.9%.

Take `O=C(Nc1ccc(OCc2nnc(-c3ccccc3)o2)c(F)c1)Nc1ccc(Cl)c(C(F)(F)F)c1`: the growth is 7.14% (active).

Turning to `COC(=O)[C@]12CC[C@@H](C)[C@H](C)[C@@H]1C1=CC[C@@H]3[C@@]4(C)C[C@@H](OC(=O)c5ccco5)[C@H](O)[C@@](C)(CO)[C@@H]4[C@H](O)C[C@@]3(C)[C@]1(C)CC2`, the growth is -85.2% (active).

Consider `COc1ccc2c(c1)nc(N)c1c3cc(OC)c(OC)cc3cn21`, for which the growth was 30.6%.

As to `O=C(c1ccccc1)c1ccccc1Cl`, the growth was 99%.

For the compound `CCN1C(=O)c2ccc3c4c(ccc(c24)C1=O)C(=O)N(CCCNCc1ccccc1OC)C3=O`, the growth is -86.3% (active).

As to `c1ccc(-c2nn[nH]n2)c(-c2ccc(CN3CCN(c4nsc5ccccc45)CC3)cc2)c1`, the growth is 85.5%.

For the compound `O=C(/C=C/c1cc2ccccc2[nH]c1=O)c1ccc(O)cc1`, the growth was 21.9%.

With `Oc1ccccc1C=Nc1ccccc1N=Cc1ccccc1O.[Cu+2]`, the growth was 61.8%.

On to `Nc1ccc(C2=Nc3cccc4cccc(c34)S2)cc1`, for which the growth is 91.8%.

Regarding `O=C1NCC(Nc2ccc(Br)cc2Cl)C(=O)N1` (stereo not given), the growth is 123%.

For the compound `CC(=O)Oc1ccc(C23c4ccccc4C2(OC(C)=O)c2cc(OC(C)=O)ccc23)cc1` (stereo not given), the growth was 9.83% (active).

With `Fc1ccc(-c2nnc(-c3c(-c4ccc(F)cc4)nc4ncccn34)o2)cc1`, the growth was 107%.

In the case of `COc1cc(/C=C/C(=O)Nc2ccc3c(c2)/C(=C\c2cccn2C)C(=O)N3)cc(OC)c1OC`, the growth was 52.4%.

Consider `Cc1c(C)c(N2C(=O)C=CC2=O)c(C)c(C)c1N1C(=O)C=CC1=O`, for which the growth was 112%.

Turning to `CCC(CCC(C)C1CCC2C3CC=C4CC(O)CCC4(C)C3CCC12C)C(C)C` (stereo not given) (tested in a mixture with another compound), the growth was 90.2%.

As for `N#CCNc1ccccc1N`, the growth is 97.2%.

Consider `O=C1OCC/C1=C\OCCCO/C=C1\CCOC1=O`, for which the growth was 99.6%.

As to `CCc1ccc(CCN2C(=O)c3ccccc3C2=O)nc1`, the growth is 103%.

Consider `N#Cc1c(N)[nH]c(S)c1C#N`, for which the growth was 101%.

Consider `O=C(/C(=C/c1ccc([N+](=O)[O-])cc1)c1ccccc1)c1ccccc1`, for which the growth is 52.6%.
